Results reported in PubChem BioAssay (NCATS).
Values joined by “and” are separate entries in the source; they are usually repeats but may differ in a detail not shown here. Identical values can stand only once. Inconclusive results are not listed. More than one record can exist for a structure, and the calls need not agree. Unmarked numbers belong to inactive results. Active and inactive are the calls of the source. The call rests on the fitted dose curve; in most records, active means well fitted inhibition curve with a large enough effect; inconclusive means small, poorly fitted or top-dose-only effect; inactive means flat fitted curve, though single readings scatter.

tested on: PC15; test: qHTS profiling for inhibitors of Plasmodium falciparum proliferation (AID 504749);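 further: 0% = DMSO vehicle and full inhibition = artemisinin control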; conditions: P. falciparum in erythrocytes, SYBR Green DNA, 72 h; series mostly up to 28.7 µM; activity, negative = inhibition: at the top concentration
Summary of the method: (§1)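 SYBR Green fluorescence of parasite DNA, read after lysis and overnight dark incubation, measured growth over 72 h in erythrocyte culture at 0.3% parasitemia and 2.5% hematocrit. Data normalised to DMSO and 0.29 uM artemisinin, with plate-drift correction.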
Further: nearly all actives have a fitted effect of over 60% in size.

SMILES	activity, negative = inhibition
Cc1cn[nH]c1	15.3%
CCCCNc1cc(C(=O)O)cc(S(N)(=O)=O)c1Oc1ccccc1	1.02% [at 12.8 µM]
CC(C[N+](C)(C)C)OC(N)=O (stereo not drawn)	17.4%

tested on: PC26; test: as above; conditions: P. falciparum in erythrocytes, SYBR Green DNA, 72 h; series mostly up to 28.7 µM; activity, negative = inhibition: at the top concentration
Summary of the method: as §1

SMILES	activity, negative = inhibition
Cc1cn[nH]c1	5.91%
CCCCNc1cc(C(=O)O)cc(S(N)(=O)=O)c1Oc1ccccc1	-5.39% [at 12.8 µM]
CC(C[N+](C)(C)C)OC(N)=O (stereo not drawn)	4.28%

tested on: PC49; test: as above; conditions: P. falciparum in erythrocytes, SYBR Green DNA, 72 h; series mostly up to 28.7 µM; activity, negative = inhibition: at the top concentration
Summary of the method: as §1

SMILES	activity, negative = inhibition
Cc1cn[nH]c1	1.02%
CCCCNc1cc(C(=O)O)cc(S(N)(=O)=O)c1Oc1ccccc1	10.1% [at 12.8 µM]
CC(C[N+](C)(C)C)OC(N)=O (stereo not drawn)	11.8%

tested on: SC27B; test: as above; conditions: P. falciparum in erythrocytes, SYBR Green DNA, 72 h; series mostly up to 28.7 µM; activity, negative = inhibition: at the top concentration
Summary of the method: as §1

SMILES	activity, negative = inhibition
Cc1cn[nH]c1	11.2%
CCCCNc1cc(C(=O)O)cc(S(N)(=O)=O)c1Oc1ccccc1	5.97% [at 12.8 µM]
CC(C[N+](C)(C)C)OC(N)=O (stereo not drawn)	6.27%

tested on: TAB109; test: as above; conditions: P. falciparum in erythrocytes, SYBR Green DNA, 72 h; series mostly up to 28.7 µM; activity, negative = inhibition: at the top concentration
Summary of the method: as §1

SMILES	activity, negative = inhibition
Cc1cn[nH]c1	5.19%
CCCCNc1cc(C(=O)O)cc(S(N)(=O)=O)c1Oc1ccccc1	8.35% [at 12.8 µM]
CC(C[N+](C)(C)C)OC(N)=O (stereo not drawn)	11.5%

tested on: TAB113; test: as above; conditions: P. falciparum in erythrocytes, SYBR Green DNA, 72 h; series mostly up to 28.7 µM; activity, negative = inhibition: at the top concentration
Summary of the method: as §1

SMILES	activity, negative = inhibition
Cc1cn[nH]c1	13.5%
CCCCNc1cc(C(=O)O)cc(S(N)(=O)=O)c1Oc1ccccc1	0.542% [at 12.8 µM]
CC(C[N+](C)(C)C)OC(N)=O (stereo not drawn)	6.08%

tested on: TAB165; test: as above; conditions: P. falciparum in erythrocytes, SYBR Green DNA, 72 h; series mostly up to 28.7 µM; activity, negative = inhibition: at the top concentration
Summary of the method: as §1

SMILES	activity, negative = inhibition
Cc1cn[nH]c1	9.35%
CCCCNc1cc(C(=O)O)cc(S(N)(=O)=O)c1Oc1ccccc1	-3.14% [at 12.8 µM]
CC(C[N+](C)(C)C)OC(N)=O (stereo not drawn)	0.0879%

tested on: W2; test: as above; conditions: P. falciparum in erythrocytes, SYBR Green DNA, 72 h; series mostly up to 28.7 µM; activity, negative = inhibition: at the top concentration
Summary of the method: as §1

SMILES	activity, negative = inhibition
Cc1cn[nH]c1	20.8%
CCCCNc1cc(C(=O)O)cc(S(N)(=O)=O)c1Oc1ccccc1	9.19% [at 12.8 µM]
CC(C[N+](C)(C)C)OC(N)=O (stereo not drawn)	-7.1%

tested on: CRL-7250; test: Cytotoxic Profiling of Annotated Libraries Using Quantitative High-Throughput Screening (AID 1296008); conditions: Five cell lines viability, CellTiter-Glo ATP luminescence, 48-72 h; max response: active compounds read low; further: potency means the concentration at half of the fitted maximal effect; on max response: on the % scale 0 is the no-effect control and ±100 the full control effect
Summary of the method: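 Cytotoxicity was measured as CellTiter-Glo ATP luminescence, read after 10 min at room temperature. Compound treatment of the cells lasted 48 or 72 hr at 37 degrees Celsius in a qHTS format.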

SMILES	Potency	max response	outcome
Cc1cn[nH]c1	5.26 µM (active)	-13.4%	
O=S(=O)(N=Cc1c(O)ccc2ccccc12)c1cccs1		-0.432%	
CCOC(=O)N[C@@H]1CC[C@@H]2[C@@H](C1)C[C@H]1C(=O)O[C@H](C)[C@H]1[C@@H]2C=Cc1ccc(-c2cccc(F)c2)cn1		-6.96%	
COc1cc2nccc(Oc3ccc(NC(=O)NC4CC4)c(Cl)c3)c2cc1C(N)=O	0.92 µM (active)		
CCC(C)N(C)C(=O)c1cc2ccccc2c(-c2ccccc2Cl)n1 (stereo not drawn)		0.969%	
CN(C)c1ccc(Nc2nc(N)n(C(=O)c3c(F)cccc3F)n2)cc1		4.97%	
CN(C)c1ccc(C2Nc3ccc4ccccc4c3C3=C2C(=O)CC(C)(C)C3)cc1Br (stereo not drawn)		-23.7% and -20.8%	
CC(C)OC(=O)C1=CN(C(=O)c2ccc(F)c(F)c2)CC(C)(C)c2c1[nH]c1ccccc21		1.22%	inactive
O=C1CCCC2=C1C(c1[nH]ncc1Cl)N=C(Nc1nc3ccccc3o1)N2 (stereo not drawn)		2.7%	inactive
COc1ccc([C@@H]2CC(=O)c3c(O)cc(O[C@@H]4O[C@H](CO[C@@H]5O[C@@H](C)[C@H](O)[C@@H](O)[C@@H]5O)[C@@H](O)[C@H](O)[C@@H]4O)cc3O2)cc1O		-5.3%	inactive
CCCCNc1cc(C(=O)O)cc(S(N)(=O)=O)c1Oc1ccccc1		0.377%	inactive
NC(=O)c1ccc(-c2nc(-c3ccc4c(c3)OCO4)c(-c3ccccn3)[nH]2)cc1		3.54%	
CCCCCCCc1ccc(CCc2cccc(O)c2C(=O)O)cc1		-0.808%	
CCN(CC)CCCC(C)Nc1ccnc2cc(Cl)ccc12 (stereo not drawn)		3.49%	inactive
COc1cc(Oc2ccnc3cc(OC)c(OC)cc23)ccc1NC(=O)NC(C)c1nccs1 (stereo not drawn)		-3.15% and -18.6%	
C[C@@H]1CN(Cc2ccc(F)cc2)[C@@H](C)CN1C(=O)c1cc2c(C(=O)C(=O)N(C)C)cn(C)c2cc1Cl		4.08%	inactive
COc1nc(-c2ccc3c(c2)OCO3)n(-c2ccc(NC(=O)CSc3ccccc3)cc2)n1		-34%	

SMILES	Potency	max response	outcome
S=C(NCc1ccc2c(c1)OCO2)N1CCN(c2ncnc3c2oc2ccccc23)CC1	1.46 µM (active)	-64.3%	
COc1cc(F)c(F)c(Nc2ccc(I)cc2F)c1NS(=O)(=O)C1(C[C@H](O)CO)CC1	5.8 µM (active)	-24.3%	
Cc1c(CCOc2ccc(C(=O)O)cc2)c2cc(Cl)ccc2n1C(c1ccccc1)c1ccccc1		-5.22%	
O=C(C1CC1)N1CC[C@@H](Cn2c(-c3ccc(-c4ccc5occc5c4)cc3)nc3cnccc32)C1			inactive
Cc1ccccc1C(C(=O)NC1CCCC1)N(C(=O)Cn1cnc2ccccc21)c1cccc(F)c1 (stereo not drawn)		1.73%	
N#CC[C@H](C1CCCC1)n1cc(-c2ncnc3[nH]ccc23)cn1		-20.9% and 3.07%	
Cc1ccc(-n2nc(C(C)(C)C)cc2NC(=O)Nc2ccc(OCCN3CCOCC3)c3ccccc23)cc1		1.93% and -9.63%	
COc1ccc2c3n(c(=NC(=O)c4cccnc4)nc2c1OC)CCN3		-15.5%	
CC(C[N+](C)(C)C)OC(N)=O (stereo not drawn)		0.597%	inactive
CCc1cc(Nc2nccc(-c3c(-c4ccc(OC)c(C(=O)Nc5c(F)cccc5F)c4)nc4ccccn34)n2)c(OC)cc1N1CCC(N2CCN(S(C)(=O)=O)CC2)CC1		-19.7%	
Cc1ccnc(NS(=O)(=O)c2ccc(NC(=O)Nc3ccc(S(=O)(=O)Nc4nccc(C)n4)cc3)cc2)n1	0.372 µM (active)	-2.52%	
Nc1cccc(S(=O)(=O)N2CCCN(S(=O)(=O)c3ccc4c(c3)OCCO4)CC2)c1		0.264%	
O=C(C=Cc1ccc(/C=C/C(=O)Nc2ccc(C3=NCCN3)cc2)cc1)Nc1ccc(C2=NCCN2)cc1			inactive
Nc1ncnc2nc(-c3ccc(N4CCOCC4)nc3)cc(-c3cccc(Br)c3)c12		0.286%	
Cn1c(=O)c(F)c(Nc2ccc(I)cc2F)c2c(=O)n(C[C@@H](O)CO)cnc21	0.935 µM (active)		
COc1c(Cl)cc2c([nH]c3cnccc32)c1NC(=O)c1cccnc1C			inactive
